Compound activity as filed in PubChem.
An excerpt weighted towards active compounds, which were near 9.3% of everything screened.
M1 antag = antagonists of rat M1 muscarinic receptor | CHO-M1 cells, Fluo-4 calcium, ACh EC80 antagonist mode; hits give low values | B-score at 10 µM | actives 3.4% (n = 64,000);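 active means calcium fluorescence response, raw or row-and-column corrected B-score, differing from the plate sample mean either way at a set confidence level, mostly lower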
Target sequence (P08482 whole entry, looked up): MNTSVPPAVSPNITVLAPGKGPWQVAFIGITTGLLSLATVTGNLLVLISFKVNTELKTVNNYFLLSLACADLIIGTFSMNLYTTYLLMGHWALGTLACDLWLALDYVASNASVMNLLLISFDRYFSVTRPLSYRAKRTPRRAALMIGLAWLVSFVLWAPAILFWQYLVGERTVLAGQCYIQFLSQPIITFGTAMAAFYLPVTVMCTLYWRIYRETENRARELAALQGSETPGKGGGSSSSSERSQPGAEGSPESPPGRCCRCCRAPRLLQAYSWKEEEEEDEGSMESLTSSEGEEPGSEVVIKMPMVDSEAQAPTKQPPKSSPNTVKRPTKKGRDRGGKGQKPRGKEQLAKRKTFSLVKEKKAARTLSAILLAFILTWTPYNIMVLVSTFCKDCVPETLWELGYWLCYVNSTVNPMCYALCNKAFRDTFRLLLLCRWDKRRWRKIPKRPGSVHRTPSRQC
M1 agonist = M1 muscarinic receptor agonism | CHO-M1 cells, Fluo-4 calcium fluorescence, agonist mode; hits give high values | B-score at 10 µM | actives 3% (n = 64,000) | AID 626;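 active means fluorescence rise, raw or as B-score row- and column-corrected plate score, outside the 99.7% band of its plate's samples, either direction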
NADH enzymes = blocks coupling enzymes of NAD/NADH assays. coupled PK/LDH NADH assays, four targets. IC50, µM (series often up to 10 µM), without a hit: top-dose inhibition. actives 0.02% (n = 65,000). AID 774;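 active means single-dose screening hits from any of four coupled enzyme assays that gave an IC50 when retested across doses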;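 further: the DPM-DC format reads NADH fluorescence rather than 340 nm absorbance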
Fluor 339 460 = intrinsic fluorescence of library compounds, ex339/em460 – biochemical, MLSMR library, data from DPM-DC assay, artefact control, profiling panel; compound autofluorescence, ex339/em460 nm, NADH buffer; hits give high values; 1 = no-compound wells, NADH background; fluorescence fold increase at 10 µM; actives 5.5% (n = 65,000); AID 709;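 active means at 10 µM, mean starting fluorescence two-fold or more over control wells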;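 further: signal is the first read of a kinetic run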
Abs 340nm = compounds absorbing at 340 nm. compound absorbance at 340 nm, fold over control. fold change at 10 µM. 65,000 tested, under 10 active;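 active means at 10 µM dose, initial 340 nm absorbance at least 2 fold that of control wells; inactive means change under 2 fold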;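 further: initial absorbance extrapolated from kinetic A340 decline of NADH oxidation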
mHtt clearance = mutant huntingtin protein clearance; actives 0.42% (n = 47,000); inhibition, % at 1.5 µM; AID 853; HeLa Exon1htt(103Q)mCFP, aggregate imaging; zero = plate's median compound well;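 active means inhibition of aggregate fluorescence above about 70%, also judged a hit by eye on the cell image, limit read from the data, passing the limit was not always enough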;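 further: cells exposed to compound for three days before fixation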
An asterisk follows results filed as active; ? = inconclusive; / = no result shown.

SMILES | M1 antag | M1 agonist | NADH enzymes | Fluor 339 460 | Abs 340nm | mHtt clearance
CCOCCn1c(SCc2ccccc2)nc2c1c(=O)[nH]c(=O)n2C | -0.27 | 0.15 | 2% | 1.1 | 1.1 | /
CCC1CCCN1Cn1cnc2c([nH]c3ccc(OC)cc32)c1=O (configuration not stated) | -0.63 | -0.0082 | 2% | 3* | 1 | -14
O=C(CSc1nccc2ccccc12)N1CCN(c2ccccn2)CC1 | -0.013 | -0.00069 | 2% | 1.1 | 1.1 | 15
Cc1ccc2c(c1)CCCN2C(=O)c1ccco1 | / | / | / | / | / | 41
Cc1cc(C(=O)NCc2ccccc2)c(=O)[nH]c1C | -0.26 | 0.64 | 13% | 2.1* | 1.1 | /
CCC(=O)Nc1ccc2oc(-c3ccccc3Br)nc2c1 | 0.082 | -0.00011 | 7% | 1.9 | 1 | 13
CC(C)Cc1nc(C(N)=O)c2[nH]c(=O)n(-c3ccc(F)cc3)c2n1 | 0.077 | -0.28 | 4% | 2.2* | 1.1 | /
O=C(CN1C(=O)c2ccccc2S1(=O)=O)NCc1ccc2c(c1)OCO2 | / | / | / | / | / | -4
O=C1CCCC2=C1C(c1ccncc1)c1c(nc(SCc3ccccc3)[nH]c1=O)N2 (configuration not stated) | -2.1 | -0.62 | 5% | 2.2* | 1.1 | /
CCSc1nc2c(c(=O)[nH]1)C(c1ccccn1)C1=C(CC(C)(C)CC1=O)N2 (configuration not stated) | -0.88 | -0.82 | 9% | 2.2* | 1.1 | -2
O=C(C1CCN(S(=O)(=O)N2CCCC2)CC1)N1CCCCC1 | / | / | / | / | / | 23
O=C(COc1ccc(F)cc1)NCC1CCCO1 (configuration not stated) | 0.26 | -0.014 | 9% | 1.1 | 1 | 71*
Cc1ccc(-n2nc(C)c3c(C)c(CCC(=O)NCc4ccco4)c(C)nc32)cc1 | -0.01 | -0.033 | 6% | 2.2* | 1.1 | /
CCc1ccccc1NC(=O)Cn1nc(C(F)(F)F)cc1C1CC1 | / | / | / | / | / | 52
CC(=O)COc1ccc2c(C)c(C)c(=O)oc2c1 | / | / | / | / | / | -10
O=C(CSc1nnnn1C1CCCC1)Nc1ccc2c(c1)OCO2 | -1.6 | 1.2 | 2% | 1 | 1 | -76
CCCc1sc(N/N=C/c2ccccn2)nc1-c1ccc(F)cc1 | / | / | / | / | / | 82*
COc1ccc(CNC(=O)C2CCCN(S(=O)(=O)c3c(C)nn(C)c3C)C2)cc1 (configuration not stated) | 0.5 | 0.063 | 2% | 1.1 | 1 | -12
COc1ccc(-c2cc(C(=O)Nc3ccccc3SC)no2)cc1OC | -0.016 | 0.3 | 5% | 2.2* | 1.1 | -60
O=C(O)c1ccc(CN2CCCCC2)o1 | -0.85 | -0.34 | 5% | 1.1 | 1 | /
Cc1ccc(S(=O)(=O)NC2=NCN(C3CCCCC3)CN2)cc1 | -0.52 | -0.015 | 5% | 1.2 | 1 | -14
COc1ccccc1-n1cc(C(=O)NCC(=O)N2CCN(c3ccccc3)CC2)c2ccccc2c1=O | -0.41 | 0.63 | 2% | 1.3 | 0.99 | 34
CC(=O)OC1C(OC(C)=O)N(C(C)=O)C(=O)N1C(C)=O (configuration not stated) | 1.9* | 1.7 | 6% | 1.1 | 1 | 26
Cc1ccccc1Sc1c(C#N)c(-c2ccccc2)nn1C | / | / | / | / | / | -12
CCOC(=O)Cc1csc(NC(=O)COc2ccccc2)n1 | -1 | -1.4 | 4% | 1.1 | 1.1 | /
SMILES | M1 antag | M1 agonist | NADH enzymes | Fluor 339 460 | Abs 340nm | mHtt clearance
O=C(CCNS(=O)(=O)c1cccc2nsnc12)N1CC(=O)N(CCc2ccccc2)C(=O)C1 | 0.13 | 0.038 | 4% | 1.1 | 0.99 | 3
O=C(NCCCO)c1ccc2[nH]c3ccccc3c2c1 | -1.4 | -0.65 | 11% | 2.7* | 1 | /
COc1cc(-c2nc3ccccn3c2NCC2CCCO2)ccc1O (configuration not stated) | -1.1 | 3.3* | 8% | 3.7* | 1.1 | -45
O=C(COc1ccc2oc(-c3ccccc3)cc(=O)c2c1)NCc1ccco1 | 0.032 | -0.81 | 8% | 3.9* | 1.1 | 15
Cc1ccc(Cn2ccc(NC(=O)c3cc4nc(-c5ccco5)cc(C(F)(F)F)n4n3)n2)cc1 | / | / | / | / | / | -39
O=C(c1c[nH]c2ccc(S(=O)(=O)N3CCC4(CC3)OCCO4)cc2c1=O)N1CCOCC1 | 0.74 | 1.7 | 9% | 2.1* | 1.1 | -32
CN1CCN(C(=O)c2cc3c(ccc4ccccc43)oc2=O)CC1 | -0.13 | -0.57 | 9% | 3.9* | 1 | /
Cc1oc(-c2ccccc2F)nc1CN1CCC(C(=O)NC2CCCCCCC2)CC1 | -1.1 | -0.38 | 8% | 1.1 | 1 | 14
CCc1c(C)c2ccc(OCC(=O)OC(C)C)c(C)c2oc1=O | 0 | 1.4 | 8% | 3.6* | 1.1 | /
CCN(c1ccc(C)c(C)c1)S(=O)(=O)c1c(C)[nH]c(=O)[nH]c1=O | / | / | / | / | / | 7
CC(=O)c1cc(C#N)c(SCc2ccccc2C#N)nc1C | / | / | / | / | / | 13
O=c1oc2c(CN3CCCCC3)c(O)ccc2cc1-c1nc2ccccc2[nH]1 | -18* | 182* | 8% | 4* | 1 | /
CCOC(=O)CSC1=NC(=O)CS1 | 0.52 | 0.37 | 4% | 1.2 | 1 | /
c1ccc(-c2cc3c(-n4cccc4)ncnc3o2)cc1 | -0.91 | -0.13 | 2% | 3.2* | 1.1 | /
CCc1c(C(=O)Nc2ccc(S(=O)(=O)N3CCOCC3)cc2)csc1C | -0.51 | 1.4 | 8% | 1.1 | 1.1 | 22
CCCC1Cc2nc(N3CCCCC3)c(C#N)cc2CO1 (configuration not stated) | 0.61 | -0.71 | 10% | 3.6* | 1 | -46
COCCN(CCOC)c1cc(C)c(C#N)c2nc3ccccc3n12 | 0.9 | -0.23 | 10% | 3.8* | 1.1 | 28
Cc1cccn2c(=O)c3cc(C(=O)NCC4CCCO4)c(=N)n(Cc4cccnc4)c3nc12 (configuration not stated) | -0.91 | -0.017 | 8% | 3.7* | 1 | /
CCn1c(=O)cc(SCC(=O)NCCCN2CCN(c3ccc(F)cc3)CC2)c2ccccc21 | -2 | -0.14 | 2% | 1.3 | 1.1 | -7
Cc1onc(-c2ccccc2Cl)c1C(=O)Nc1nnc(-c2ccc(F)cc2)s1 | 0.22 | -0.021 | 5% | 1.2 | 1.1 | -85
CCOc1cc(S(=O)(=O)NCc2ccccn2)ccc1Cl | / | / | / | / | / | -81
C/C(=N\O)c1ccc2c3ccccc3n(C)c2c1 | / | / | 10% | 2.7* | 1 | ?
COc1ccccc1N1CCN(c2nc3ccccc3nc2C(C#N)C(=O)OC(C)C)CC1 (configuration not stated) | -1.6 | 1.1 | 2% | 1.1 | 1 | 12
COc1ccccc1-c1nn2c(-c3ccccc3Cl)nnc2s1 | -0.57 | -2* | 9% | 1.2 | 1.1 | /
COC(=O)Cc1c(C)c2c(OCc3nn[nH]n3)cc(C)cc2oc1=O | 0.24 | 2.1 | 0% | 3.8* | 1.1 | -10
N#Cc1cccc(-n2nnnc2-c2ccc3c(c2)OCO3)c1 | 0.22 | 0.86 | 6% | 1.1 | 1 | /
O=C1c2ccccc2NC(c2ccc(F)cc2)N1Cc1ccco1 (configuration not stated) | -0.11 | -0.033 | 5% | 3.8* | 1.1 | 0
